Results filed as inconclusive are left out. Activity calls are given as the source filed them. Calls come from the whole dose curve; as a rule, active = well fitted inhibition curve with a large enough effect; inconclusive = small, poorly fitted or top-dose-only effect; inactive = flat fitted curve, though single readings scatter. Where a SMILES comes first, the peptide text is derived from it. Bridges are numbered along the chain shown (N, C = ends). [ ]: non-standard residue; d: D form. The star is where a group is joined. X1 = CC[C@@H](C)[C@@H](N)C1=N[C@H](C(=O)*)CS1; d(aIle) = CC[C@H](C)[C@@H](N)C(=O)O; dOrn = NCCC[C@@H](N)C(=O)O
Test system: not listed separately
Experiment: Drug repurposing screens with cells derived from glioblastoma tumor samples (AID 1345199); note: nearly all actives have a fitted effect of over 40% in size
Conditions: GBM patient neurospheres viability, ATP luminescence, 48 h; tumour line A
Procedure, shortened: (§1)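 Primary testing used CD133+ neurospheres from four GBM patients, seven concentrations, 48 h exposure and ATP-based viability; confirmation added three slower-growing patient lines.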
Potency is the fitted concentration of half-maximal effect.

SMILES | Potency
CCOC(=O)C1=C(COCCN)NC(C)=C(C(=O)OC)C1c1ccccc1Cl (configuration not stated) | 11.2 µM (active)
CCCCC[C@H](O)/C=C/[C@H]1[C@H](O)CC(=O)[C@@H]1CCCCCCC(=O)O | 11.2 µM (active)
COc1ccc(C[C@H](C)NC[C@@H](O)c2ccc(O)c(NC=O)c2)cc1 | 17.8 µM (active)
C#C[C@]1(O)CC[C@@H]2[C@H]3CCC4=CC(=O)CC[C@H]4[C@H]3C(=C)C[C@@]21CC | 22.4 µM (active)
CC1=C(/C=C/C(C)=C/C=C/C(C)=C/C(=O)Oc2c(C)c(C)c3c(c2C)CC[C@@](C)(CCC[C@H](C)CCC[C@H](C)CCCC(C)C)O3)C(C)(C)CCC1 | 25.1 µM (active)
N[C@@H](Cc1cc(I)c(Oc2ccc(O)c(I)c2)c(I)c1)C(=O)O | 11.2 µM (active)
CCN(CC)CCOCCOC(=O)C(CC)(CC)c1ccccc1 | 1.41 µM (active)
Nc1nc(NC2CC2)c2ncn([C@@H]3C=C[C@@H](CO)C3)c2n1 | 35.5 µM (active)
CN(C)CCOc1ccc(/C(=C(/CCCl)c2ccccc2)c2ccccc2)cc1 | 8.91 µM (active)
CCCCC(=O)O[C@H]1CC[C@H]2[C@@H]3CCc4cc(O)ccc4[C@H]3CC[C@]12C | 28.2 µM (active)
COc1ccc2c(c1)N(C[C@H](C)CN(C)C)c1ccccc1S2 | 4.47 µM (active)
C=C1CC[C@H](O)CC1=C/C=C1\CCC[C@]2(C)[C@@H]([C@H](C)/C=C/[C@H](C)C(C)C)CC[C@@H]12 | 10 µM (active)
CN(C)CCCSc1ccccc1NC(=O)/C=C/c1ccccc1 | 10 µM (active)
C[C@]12CC[C@@H]3c4ccc(OC(=O)c5ccccc5)cc4CC[C@H]3[C@@H]1CC[C@@H]2O | 11.2 µM (active)
CC(C)=CCC/C(C)=C/CC/C(C)=C/CC/C(C)=C/CC1=C(C)C(=O)c2ccccc2C1=O | 10 µM (active)

Same assay, conditions: GBM patient neurospheres viability, ATP luminescence, 48 h; tumour line D

SMILES | Potency
CCN(CC)CCOCCOC(=O)C(CC)(CC)c1ccccc1 | 8.91 µM (active)
CN(C)CCOc1ccc(/C(=C(/CCCl)c2ccccc2)c2ccccc2)cc1 | 12.6 µM (active)
CCCCC(=O)O[C@H]1CC[C@H]2[C@@H]3CCc4cc(O)ccc4[C@H]3CC[C@]12C | 11.2 µM (active)
COc1ccc2c(c1)N(C[C@H](C)CN(C)C)c1ccccc1S2 | 12.6 µM (active)

Test system: astro (control astrocytes)
Experiment: as above
Conditions: viability, ATP luminescence, 48 h; series mostly up to 45.9 µM
Procedure, shortened: as §1

SMILES | Potency
CC(C)(C)c1ccc(CN2CCN(C(c3ccccc3)c3ccc(Cl)cc3)CC2)cc1 (configuration not stated) | 35.5 µM (active)
COc1ccc(C[C@H](C)NC[C@@H](O)c2ccc(O)c(NC=O)c2)cc1 | inactive
O=C(OCc1ccccc1)c1ccc(O)cc1 | inactive
COc1ccc2nc(NC(=O)Nc3ccccc3)sc2c1 | 7.94 µM (active)
CC(C)(C)c1ccc2c(S(=O)(=O)O)c(C(C)(C)C)ccc2c1 | inactive
C=C1[C@H](CO)[C@@H](O)C[C@@H]1n1cnc2c(=O)[nH]c(N)nc21 | inactive
CC[C@@H](C)[C@@H](N)C1=N[C@H](C(=O)N[C@@H](CC(C)C)C(=O)N[C@@H](CCC(=O)O)C(=O)N[C@@H](C(=O)N[C@@H]2CCCCNC(=O)[C@@H](CC(N)=O)NC(=O)[C@@H](CC(=O)O)NC(=O)[C@@H](Cc3cnc[nH]3)NC(=O)[C@@H](Cc3ccccc3)NC(=O)[C@@H]([C@H](C)CC)NC(=O)[C@@H](CCCN)NC2=O)[C@@H](C)CC)CS1 (X1-LE[d(aIle)][dK][dOrn][dI][dF][dH][dD][dN]; lactam 4-C) | inactive
N[C@@H](Cc1cc(I)c(Oc2ccc(O)c(I)c2)c(I)c1)C(=O)O | inactive
CO[C@H]1C[C@@H]2CC[C@@H](C)[C@@](O)(O2)C(=O)C(=O)N2CCCC[C@H]2C(=O)O[C@H]([C@H](C)C[C@@H]2CC[C@@H](OC(=O)C(C)(CO)CO)[C@H](OC)C2)CC(=O)[C@H](C)/C=C(\C)[C@@H](O)[C@@H](OC)C(=O)[C@H](C)C[C@H](C)/C=C/C=C/C=C/1C | inactive
CC(=O)Oc1cccc2c1C(=O)c1c(OC(C)=O)cc(C(=O)O)cc1C2=O | inactive
C/C(=C\C(=O)OCCCCCCCCC(=O)O)C[C@@H]1OC[C@H](C[C@@H]2O[C@H]2[C@@H](C)[C@H](C)O)[C@@H](O)[C@H]1O | inactive
C[C@H]1O[C@@H](O[C@H]2[C@@H](O)C[C@H](O[C@H]3[C@@H](O)C[C@H](O[C@H]4CC[C@@]5(C)[C@H](CC[C@@H]6[C@@H]5C[C@@H](O)[C@]5(C)[C@@H](C7=CC(=O)OC7)CC[C@]65O)C4)O[C@@H]3C)O[C@@H]2C)C[C@H](O)[C@@H]1O | 0.316 µM (active)
Oc1ccc(/C=C/c2cc(O)cc(O)c2)cc1 | 4.47 µM (active)
CC(=O)Nc1ccc(NC(=S)NC(=O)c2ccc(C(C)(C)C)cc2)cc1 | 3.98 µM (active)
CN(C)CCCSc1ccccc1NC(=O)/C=C/c1ccccc1 | inactive
O=C1c2ccccc2C(=O)c2c1ccc(O)c2O | inactive
CC1CC(OC(=O)C(O)c2ccccc2)CC(C)(C)C1 (configuration not stated) | inactive
O=C(O)CCC(=O)c1ccc(-c2ccccc2)cc1 | inactive

Reference: PubChem BioAssay (NCATS)
